# USP30 block – inhibitors of human USP30 deubiquitinase; purified USP30, Ub-rhodamine cleavage fluorescence; inhibition, % at 25 µM; 47,000 compounds, 5.3% hits
# OTUD3 inh – inhibitors of human OTUD3 deubiquitinase; OTU domain-containing protein 3 (Homo sapiens), Q5T2D3; purified OTUD3, Ub-rhodamine fluorescence, 2 h; inhibition, % at 25 µM; 47,000 compounds, 0.7% hits; AID 1645858, 2021
# USP28 inh – inhibitors of human USP28 deubiquitinase; AID 1645857, 2021; purified USP28, Ub-rhodamine cleavage fluorescence, 30 min; 47,000 compounds, 3% hits; inhibition, % at 25 µM
# USP17 inh – inhibitors of human USP17 deubiquitinase. Ubiquitin carboxyl-terminal hydrolase 17-like protein 5 (Homo sapiens), A8MUK1. AID 1645855, 2021. 47,000 compounds, 6.5% hits. purified USP17, Ub-rhodamine cleavage fluorescence, 3 h. inhibition, % at 50 µM
# The depositor's hits bear a star; x = not tested or not shown. A selection: hits, their analogues and other compounds. The true share with any hit is near 11%. Cut-off read from the data, not from the text of the source: active = inhibition above about 30%; inactive = the rest.
SMILES,USP30 block,OTUD3 inh,USP28 inh,USP17 inh
O=C(O)c1cn(-c2ccccc2)nc1-c1cccc([N+](=O)[O-])c1,0,2,-12,-28
Cc1ccc(C(=O)Nc2ccc3nccnc3c2)cc1,29,6,59*,6
COc1cccc(C(=O)Nc2ccc(N(c3ccccc3)C(C)C)cc2)c1OC,2,1,-6,-7
CC(=O)C1C(=O)C=C(c2ccccc2)CC1c1ccccc1 (stereo not drawn),3,7,5,32*
COc1ccc(NC(=O)COc2cccc(-c3noc(-c4ccco4)n3)c2)cc1,-45,-26,-23,-13
N#Cc1c2c(c(-c3ccccc3)n3c1nc1ccccc13)CCC2,-38,-8,0,43*
CC(C)c1cc(C(=O)N2CCOC(CCc3cc(=O)[nH]cn3)C2)on1 (stereo not drawn),40*,7,18,16
O=C(O)CC1C(=O)Nc2c(O)cccc21 (stereo not drawn),11,1,0,-4
COc1cc2c(=O)n(CCC(=O)NC3CCCC3)c(=O)n(CC(=O)Nc3ccc(C)c(F)c3)c2cc1OC,34*,9,2,-4
O=C(Nc1ccc(Cl)cc1)Nc1cccn2ncnc12,52*,7,39*,16
Cn1c(=O)c2c(nc(CN3CCOCC3)n2CCc2ccccc2)n(C)c1=O,32*,5,1,3
Cc1ccc(NC(=O)N2CCCC2c2ccco2)c(Cl)c1 (stereo not drawn),-2,0,3,2
Cc1nc2cc(N3CC(C(=O)Nc4cccc(C)c4C)CC3=O)ccc2o1 (stereo not drawn),33*,12,10,18
O=C(Nc1ccccc1Cl)c1ccn(COc2ccccc2F)n1,57*,20,29,66*
COc1ccc(S(=O)(=O)[C@H]2CS(=O)(=O)C[C@@H]2N2CCCCC2)cc1,-5,0,-3,-1
Cc1ccn2cc(C(=O)NC(C)c3ccc(S(N)(=O)=O)cc3)nc2c1 (stereo not drawn),-10,-4,-8,-9
CCCCC(=O)N1c2ccccc2NC2=C(C(=O)CC(C)(C)C2)C1c1cccnc1 (stereo not drawn),0,-6,-9,-7
Cc1ccccc1Cn1cccc(-c2nc(C3CC3)no2)c1=O,-2,6,38*,4
Cc1ccc(CNC(=O)NC2CCN(c3ccccc3)C2=O)cc1 (stereo not drawn),33*,16,9,8
CCOC(=O)c1cc2c(ccn2C)n1Cc1cccc2ccccc12,-50,-1,21,54*
Cc1oc(C(=O)O)cc(=O)c1C,-2,3,-1,x
CN(CC(=O)N1CCN(c2cccc(Cl)c2)CC1)S(=O)(=O)c1cccs1,-62,-15,-31,-21
CC(C)c1cc(C(=O)N2C[C@@H]3OCC(=O)N(CCc4ccccc4)[C@H]3C2)n(C)n1,2,-5,-2,-3
O=C(c1ccncn1)N1CC[C@@H]2Oc3ccccc3S(=O)(=O)N(CC3CC3)[C@H]2CC1,16,13,16,10
COc1ccc(NC(=O)CSc2nnc(Cc3cccc4ccccc34)n2C)cc1,7,9,60*,2
SMILES,USP30 block,OTUD3 inh,USP28 inh,USP17 inh
O=C(C1CCN(c2nc3cccnc3s2)CC1)N1CCC2(CC1)OCCO2,0,-2,-10,-10
Cc1[nH]nc2c1C(c1ccccc1OCc1ccc(F)cc1)CC(=O)N2 (stereo not drawn),0,0,-7,-2
CCCc1ccc(C(C)NC(=O)c2cnn3c(C(F)F)cc(-c4ccc(OC)cc4)nc23)cc1 (stereo not drawn),15,13,18,34*
Cc1cccc(C(=O)Nc2ccccc2Sc2nc3c(c(=O)n(C)c(=O)n3C)n2C)c1,71*,26,31*,33*
CCn1c(CNC(=O)c2ccco2)nnc1SCC(=O)Nc1ccc(F)cc1,0,0,-1,x
CCCn1nnnc1CN1CCc2cc(OC)c(OC)cc2C1c1ccccc1 (stereo not drawn),33*,10,8,10
O=C(COc1ccccc1)Nc1cc(-c2ccc(F)c(F)c2)no1,x,-5,x,81*
Cc1ccc(S(=O)(=O)N2CCN3C(=O)[C@@H](Cc4ccccc4)N(C)C(=O)[C@@H]3C2)cc1,31*,13,16,18
CCCS(=O)(=O)Nc1ccc(-c2ccc3nnc(C)n3n2)cc1,-4,-7,-32,0
CCOc1ccc(NC(=O)CSc2nc3n[nH]c(C)c3c(=N)n2-c2ccc(OC)cc2)cc1,52*,1,11,9
O=C(Nc1c2c(nn1-c1ccc(F)cc1)CS(=O)(=O)C2)c1cccs1,0,-1,-6,-4
CCC(=O)Nc1nc2c(s1)CN(S(=O)(=O)c1ccc(C)cc1)CC2,10,6,5,-1

# From PubChem BioAssay
